# Active and inactive are the calls of the source. The calls were made as follows: active = hit-call score of the fitted dose curve at least 0.9, where 1 is the maximum; inactive = score below 0.9.
# How the values were obtained:
# [1] = read-out: Human Leukocyte Antigen - DR isotype (HLADR), HLA-DRA (gene 3122); experiment: BSK_BE3C_HLADR: BioMAP Diversity Plus: BE3C Assay for Human Leukocyte Antigen - DR isotype (HLADR) Biomarker Activity (AID 2283032); settings: primary human bronchial epithelial cells; actives raise or lower the signal
# Outline: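 Cell-surface HLA-DR ELISA readout at 24 h after dosing in the BE3C primary human lung bronchial epithelial system; gain or loss of signal against DMSO, with parallel sulforhodamine B staining of total protein for overt cytotoxicity.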
# [2] = read-out: Vascular cell adhesion molecule 1 (VCAM1), VCAM1 (gene 7412); experiment: BSK_4H_VCAM1: BioMAP Diversity Plus: 4H Assay for Vascular cell adhesion molecule 1 (VCAM1) Biomarker Activity (AID 2283033); settings: primary human endothelial cells (HUVEC); actives raise or lower the signal;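 as to outcome: cell-surface VCAM-1 protein measured by ELISA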
# Outline: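 VCAM-1 ELISA read 24 h after chemical dosing of HUVEC in the BioMAP 4H system, with gain or loss of signal fitted relative to DMSO. Parallel SRB staining (560 nm) checked overt cytotoxicity.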
# [3] = read-out: Monokine induced gamma interferon (MIG), CXCL9 (gene 4283); experiment: BSK_BE3C_MIG: BioMAP Diversity Plus: BE3C Assay for Monokine induced gamma interferon (MIG) Biomarker Activity (AID 2283035); settings: primary human bronchial epithelial cells; actives raise or lower the signal
# Outline: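 hu bronchial epithelial 1° cells, 24 h cpd; MIG by ELISA; bidirectional fit, DMSO = baseline.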
# [4] = read-out: Transforming growth factor beta 1 (TGFb1), TGFB1 (gene 7040); experiment: BSK_BE3C_TGFb1: BioMAP Diversity Plus: BE3C Assay for Transforming growth factor beta 1 (TGFb1) Biomarker Activity (AID 2283036;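 as to outcome: TGF-b1 protein level measured by ELISA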); settings: primary human bronchial epithelial cells; actives raise or lower the signal
# Outline: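 ELISA readout of TGF-b1 from human lung bronchial epithelial primary cells, taken 24 h post-treatment. Gain or loss of signal fitted relative to DMSO baseline, with parallel SRB staining for overt cytotoxicity.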
# [5] = read-out: Plasminogen activator inhibitor-1 (PAI1), SERPINE1 (gene 5054); experiment: BSK_BE3C_PAI1: BioMAP Diversity Plus: BE3C Assay for Plasminogen activator inhibitor-1 (PAI1) Biomarker Activity (AID 2283037); settings: primary human bronchial epithelial cells; actives raise or lower the signal
# Outline: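 PAI-1 was measured by ELISA in human primary bronchial epithelial cultures 24 h after chemical dosing, with cytotoxicity checked by SRB total-protein staining in parallel cultures. Activity was fitted in both directions relative to DMSO.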
# [6] = read-out: urokinase plasminogen activator (uPA), PLAU (gene 5328); experiment: BSK_BE3C_uPA: BioMAP Diversity Plus: BE3C Assay for urokinase plasminogen activator (uPA) Biomarker Activity (AID 2283038); settings: primary human bronchial epithelial cells; actives raise or lower the signal;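 as to outcome: uPA protein level quantified by ELISA in cell cultures; uPA read one day after compound addition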
# Outline: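 Human primary bronchial epithelial cells were exposed to chemical for 24 h, then uPA levels were measured by ELISA. Responses were fitted bidirectionally against DMSO as negative control and baseline. Parallel SRB staining of total protein gauged overt cytotoxicity.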
# [7] = read-out: Urokinase-type plasminogen activator receptor (uPAR), PLAUR (gene 5329); experiment: BSK_BE3C_uPAR: BioMAP Diversity Plus: BE3C Assay for Urokinase-type plasminogen activator receptor (uPAR) Biomarker Activity (AID 2283039); settings: primary human bronchial epithelial cells; actives raise or lower the signal;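 as to outcome: cells exposed to compound for one day before measurement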
# Outline: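 uPAR levels were measured by ELISA after 24 h compound treatment of primary human bronchial epithelial cells, fitted in both directions relative to DMSO. Parallel SRB staining served as the cytotoxicity read-out.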
# [8] = read-out: Interleukin-6 (IL6), IL6 (gene 3569); experiment: BSK_CASM3C_IL6: BioMAP Diversity Plus: CASM3C Assay for Interleukin-6 (IL6) Biomarker Activity for (AID 2283040); settings: primary human coronary artery smooth muscle cells; actives raise or lower the signal
# [9] = read-out: Tissue plasminogen activator (tPA), PLAT (gene 5327); experiment: BSK_BE3C_tPA: BioMAP Diversity Plus: BE3C Assay for Tissue plasminogen activator (tPA) Biomarker Activity (AID 2283041); settings: primary human bronchial epithelial cells; actives raise or lower the signal;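 as to outcome: tPA level quantified by ELISA one day after compound addition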
# Outline: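 tPA measured by ELISA 24 h after dosing human primary bronchial epithelial cells (BE3C system). Changes in either direction were fitted against DMSO. Parallel cultures were stained with SRB to flag overt cytotoxicity.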
# [10] = read-out: Interleukin-8 (IL8), CXCL8 (gene 3576); experiment: BSK_CASM3C_IL8: BioMAP Diversity Plus: CASM3C Assay for Interleukin-8 (IL8) Biomarker Activity (AID 2283042); settings: primary human coronary artery smooth muscle cells; actives raise or lower the signal;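 also: IL-8 protein level quantified by ELISA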
# [11] = read-out: Human Leukocyte Antigen - DR isotype (HLADR), HLA-DRA (gene 3122); experiment: BSK_CASM3C_HLADR: BioMAP Diversity Plus: CASM3C Assay for Human Leukocyte Antigen - DR isotype (HLADR) Biomarker Activity (AID 2283043); settings: primary human coronary artery smooth muscle cells; actives raise or lower the signal;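 also: cell-surface HLA-DR protein level quantified by ELISA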
# [12] = read-out: Macrophage colony-stimulating factor (MCSF), CSF1 (gene 1435); experiment: BSK_CASM3C_MCSF: BioMAP Diversity Plus: CASM3C Assay for Macrophage colony-stimulating factor (MCSF) Biomarker Activity (AID 2283044); settings: primary human coronary artery smooth muscle cells; actives raise or lower the signal;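 also: M-CSF protein amount quantified by ELISA after 24 h exposure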
# [13] = read-out: Low-density lipoprotein receptor (LDLR), LDLR (gene 3949); experiment: BSK_CASM3C_LDLR: BioMAP Diversity Plus: CASM3C Assay for Low-density lipoprotein receptor (LDLR) Biomarker Activity (AID 2283045); settings: primary human coronary artery smooth muscle cells; actives raise or lower the signal;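 also: LDLR protein level on the cell surface quantified by ELISA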
# [14] = read-out: Monocyte Chemoattractant Protein-1 (MCP1), CCL2 (gene 6347); experiment: BSK_CASM3C_MCP1: BioMAP Diversity Plus: CASM3C Assay for Monocyte Chemoattractant Protein-1 (MCP1) Biomarker Activity (AID 2283046); settings: primary human coronary artery smooth muscle cells; actives raise or lower the signal;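 also: MCP-1 level quantified by ELISA 24 h after dosing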
# [15] = BSK_CASM3C_Proliferation: Cell Proliferation Assessment in the BioMAP Diversity Plus: CASM3C Assay (AID 2283047); settings: primary human coronary artery smooth muscle cells;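 also: sulforhodamine B total protein stain as relative cell number at 560 nm; sub-confluent cells exposed 48 h before staining; fitted both ways against DMSO so gain or loss of cell number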
# [16] = read-out: Monokine induced gamma interferon (MIG), CXCL9 (gene 4283); experiment: BSK_CASM3C_MIG: BioMAP Diversity Plus: CASM3C Assay for Monokine induced gamma interferon (MIG) Biomarker Activity (AID 2283048); settings: primary human coronary artery smooth muscle cells; actives raise or lower the signal
# [17] = read-out: serum amyloid A (SAA), SAA1 (gene 6288); experiment: BSK_CASM3C_SAA: BioMAP Diversity Plus: CASM3C Assay for serum amyloid A (SAA) Biomarker Activity (AID 2283049); settings: primary human coronary artery smooth muscle cells; actives raise or lower the signal;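 also: SAA protein level quantified by ELISA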
# [18] = BSK_CASM3C_SRB: Viability Assessment in the BioMAP Diversity Plus: CASM3C Assay (AID 2283050); settings: primary human coronary artery smooth muscle cells
# [19] = read-out: Vascular endothelial growth factor receptor 2 (Homo sapiens) (UniProt P35968); experiment: BSK_4H_VEGFRII: BioMAP Diversity Plus: 4H Assay for Vascular endothelial growth factor receptor 2 (VEGFR2) Biomarker Activity (AID 2283031); settings: primary human endothelial cells (HUVEC); actives raise or lower the signal
# Outline: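 Primary human umbilical vein endothelial cells in the BioMAP 4H system were dosed with test chemical, and 24 h later VEGFRII was measured by ELISA. Activity was fitted bidirectionally against DMSO as negative control and baseline.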
structure (smiles),measurement,setting,value
OCCO,outcome,[1],inactive
same,outcome,[2],inactive
same,outcome,[3],inactive
same,outcome,[4],inactive
same,outcome,[5],inactive
same,outcome,[6],inactive
same,outcome,[7],inactive
same,outcome,[8],inactive
same,outcome,[9],inactive
same,outcome,[10],inactive
same,outcome,[11],inactive
same,outcome,[12],inactive
same,outcome,[13],inactive
same,outcome,[14],inactive
same,outcome,[15],inactive
same,outcome,[16],inactive
same,outcome,[17],inactive
same,outcome,[18],inactive
COCC(C)OCC(C)OCC(C)O (stereo unspecified),outcome,[19],inactive
same,outcome,[1],inactive
same,outcome,[2],inactive
same,outcome,[3],inactive
same,outcome,[4],inactive
same,outcome,[5],inactive
same,outcome,[6],inactive
same,outcome,[7],inactive
same,outcome,[8],inactive
same,outcome,[9],inactive
same,outcome,[10],inactive
same,outcome,[11],inactive
same,outcome,[12],inactive
same,outcome,[13],inactive
same,outcome,[14],inactive
same,outcome,[15],inactive
same,outcome,[16],inactive
same,outcome,[17],inactive
same,outcome,[18],inactive
O=C(O)Cn1c(=O)n(Cc2ccc(Br)cc2F)c(=O)c2ccc(Cl)cc21,outcome,[19],inactive
same,outcome,[1],inactive
same,outcome,[2],inactive
same,outcome,[3],inactive
same,outcome,[4],inactive
same,outcome,[5],inactive
same,outcome,[6],inactive
same,outcome,[7],inactive
same,outcome,[8],inactive
same,AC50,[9],11.5 µM (active)
same,outcome,[10],inactive
same,outcome,[11],inactive
same,outcome,[12],inactive
same,outcome,[13],inactive
same,outcome,[14],inactive
same,outcome,[15],inactive
same,outcome,[16],inactive
same,outcome,[17],inactive
same,outcome,[18],inactive
CCCCCCCCCC(=O)O,outcome,[19],inactive
same,outcome,[1],inactive
same,outcome,[2],inactive
same,outcome,[3],inactive
same,outcome,[4],inactive
same,outcome,[5],inactive
same,outcome,[6],inactive
same,outcome,[7],inactive
same,outcome,[8],inactive
same,outcome,[9],inactive
same,outcome,[10],inactive
same,outcome,[11],inactive
same,outcome,[12],inactive
same,outcome,[13],inactive
same,outcome,[14],inactive
same,outcome,[15],inactive
same,outcome,[16],inactive
same,outcome,[17],inactive
same,outcome,[18],inactive
CCCC(=O)OCCC(C)C,outcome,[19],inactive
same,outcome,[1],inactive
same,outcome,[2],inactive
same,outcome,[3],inactive
same,outcome,[4],inactive
same,outcome,[5],inactive
same,outcome,[6],inactive
same,outcome,[7],inactive
same,outcome,[8],inactive
same,outcome,[9],inactive
same,outcome,[10],inactive
same,outcome,[11],inactive
same,outcome,[12],inactive
same,outcome,[13],inactive
same,outcome,[14],inactive
same,outcome,[15],inactive
same,outcome,[16],inactive
same,outcome,[17],inactive
same,outcome,[18],inactive
CCCCCc1ccc(N)cc1,outcome,[19],inactive
same,outcome,[1],inactive
same,outcome,[2],inactive
same,outcome,[3],inactive
same,outcome,[4],inactive
same,outcome,[5],inactive
same,outcome,[6],inactive
same,AC50,[7],5.56 µM (active)
same,outcome,[8],inactive
same,outcome,[9],inactive
same,outcome,[10],inactive
same,outcome,[11],inactive
same,outcome,[12],inactive
same,outcome,[13],inactive
same,outcome,[14],inactive
same,outcome,[15],inactive
same,outcome,[16],inactive
same,outcome,[17],inactive
same,outcome,[18],inactive
CN(C[C@@H](CC[N+]12CCC(C3CCCCC3)(CC1)CC2)c1ccc(Cl)c(Cl)c1)C(=O)c1cc(C(F)(F)F)cc(C(F)(F)F)c1,outcome,[19],inactive
same,AC50,[1],12.6 µM (active)
same,AC50,[2],32 µM (active)
same,AC50,[3],29.6 µM (active)
same,AC50,[4],17.5 µM (active)
same,AC50,[5],12.5 µM (active)
same,AC50,[6],16.6 µM (active)
same,AC50,[7],13.6 µM (active)
same,AC50,[8],15.9 µM (active)
same,AC50,[9],11.9 µM (active)
same,AC50,[10],24.7 µM (active)
same,AC50,[11],12.7 µM (active)
same,AC50,[12],14.9 µM (active)
same,AC50,[13],14.3 µM (active)
same,AC50,[14],15.6 µM (active)
same,AC50,[15],9.26 µM (active)
same,AC50,[16],31.1 µM (active)
same,AC50,[17],18 µM (active)
same,AC50,[18],14.7 µM (active)
CCCCOC(=O)CC(CC(=O)OCCCC)(OC(C)=O)C(=O)OCCCC,outcome,[19],inactive
same,AC50,[1],20 µM (active)
same,outcome,[2],inactive
same,outcome,[3],inactive
same,outcome,[4],inactive
same,outcome,[5],inactive
same,outcome,[6],inactive
same,outcome,[7],inactive
same,outcome,[8],inactive
same,outcome,[9],inactive
same,outcome,[10],inactive
same,outcome,[11],inactive
same,outcome,[12],inactive
same,outcome,[13],inactive
same,outcome,[14],inactive
same,outcome,[15],inactive
same,outcome,[16],inactive
same,AC50,[17],20 µM (active)
same,outcome,[18],inactive

# Source: PubChem BioAssay (EPA / NIEHS)
